B1: chrX:48700291:48700392:+|CDS|ENSG00000101945|unk|FALSE|unique (ssRNA)
RNA: GGGAGUUCUACAGUCCGACGAUCGCUCCGUCGCUGGGAGCAGGAGCUCAAUGCCAAGCGCAGCCAUCUGGGACGCAUCACUGUAGAGAAUGAGGUGGACCUGGACGGCCCUCCGCGGGCCUUCGUGUACAUCAAUGAGUACCGCAACAGAGGAUUGAGCAUCA
B2: chr20:13714314:13714426:-|3pUTR|ENSG00000089048|unk|total|mutant (ssRNA)
RNA: GGGAGUUCUACAGUCCGACGAUCUUUUUCCCGCCAUAAAGGAUGGAAGUCAAGAACUUUUUGUUGUUCCGUCAUGUUAAGUACCGUUUAUGAAAUUAACUUGUAAAUAAAAGUGUAAAAUAUUUUCAUUAUUUUGUACCGCACCAACAGAGGAUUGAGCAUCA
B3: chr11:69651696:69651723:+|3pUTR|ENSG00000110092|msi1_unk|total|mutant (ssRNA)
RNA: GGGAGUUCUACAGUCCGACGAUCGAGGAUCCGGUUCCAUCCUUUACGUGUUUAAAAAAAAGCAUAAAAACAUUUUAAAAACACCGAAAAAUUCAGCAAACCAUUUUUAAAGCCGAAGAGGGUUUCCGGCCGAAAAACAUAUUCCAACAGAGGAUUGAGCAUCA
B4: chr11:69651733:69651797:+|3pUTR|ENSG00000110092|msi1_unk|FALSE|overlapping (ssRNA)
RNA: GGGAGUUCUACAGUCCGACGAUCAAAACAUUUUAAAAACAUAGAAAAAUUCAGCAAACCAUUUUUAAAGUAGAAGAGGGUUUUAGGUAGAAAAACAUAUUCUUGUGCUUUUCCUGAUAAAGCACAGCUGUAGUGGGGUUCUAGCAACAGAGGAUUGAGCAUCA
B5: chr21:14371318:14371404:-|3pUTR|ENSG00000155304|msi1_unk|FALSE|overlapping (ssRNA)
RNA: GGGAGUUCUACAGUCCGACGAUCUAUGAAUAACAAUCUGAAGUCUUUUCAUAAAAAAAAUUAAUAAACUUUAGUUGUACAUUUAGCCAGUGUUAUUUGAAGUAUGUAACUUUUAAAAUAUUAAGUGUCUUGUAUGAUUAGAAUCAACAGAGGAUUGAGCAUCA
B6: chr2:206311781:206311882:+|3pUTR|ENSG00000204186|unk|total|mutant (ssRNA)
RNA: GGGAGUUCUACAGUCCGACGAUCCCGUGUUCCGAGUCCUUUCAUUUUAAGAUUCAGAAACAGCCUUUGUCCAACAUUUUCUGCCGAAGAACUUCAUCUUAAUUUAUGUCACAAAAUAAUUCCGCACCGUAUACCGAAUUUUGUCAACAGAGGAUUGAGCAUCA
B7: chr20:13714314:13714426:-|3pUTR|ENSG00000089048|unk|FALSE|unique (ssRNA)
RNA: B2 RNA with C30U, C31A, C68U, C69A, C83U, C84A, C138U, C139A
B8: chr8:30995801:30996592:-|three_prime_utr|ENSG00000172733|control|control|control (ssRNA)
RNA: GGGAGUUCUACAGUCCGACGAUCUUGUUUUUUUUAAUUCAUCAAGCCUUUCGUUUUCAAACCACCAUUUGUCAGCCUUGAGGUAGAGAGACAUAUAGAUUUGAAAAUACUUUCUUAAGAGAUCAUGUAACUAUAUAACUCUGACAACAGAGGAUUGAGCAUCA
B9: chr10:121957106:121957207:-|3pUTR|ENSG00000107672|msi1|total|mutant (ssRNA)
RNA: GGGAGUUCUACAGUCCGACGAUCUGUAUCGUACAUAUUGUAUGAUUCAACAUUUUUAAAGGCAGAUUGUUUUCCGUAAAAUGCCGCUUUUGACCGUUAAUAAAUUUGUCAUGGUUGUCUUUGAUUAAAGGAAACUCACCGCCACAACAGAGGAUUGAGCAUCA
B10: chr11:69651696:69651723:+|3pUTR|ENSG00000110092|msi1_unk|FALSE|overlapping (ssRNA)
RNA: B3 RNA with C30U, C31A, C83U, C84A, C112U, C113A, C125U, C126A, C129U, C130A
B11: chr10:121957106:121957207:-|3pUTR|ENSG00000107672|msi1|FALSE|bound_elsewhere (ssRNA)
RNA: B9 RNA with C73U, C74A, C83U, C84A, C93U, C94A
B12: ENSG00000198589:be:win_9051|3pUTR|ENSG00000198589|bound_else_gene|NA|bound_elsewhere_windowed (ssRNA)
RNA: GGGAGUUCUACAGUCCGACGAUCGUAAAUGUAAUUUAAAACAUCUCAAUUAAGUCUGUCUAUCAAUAUUGUUCUUCAAGCAUGUUUUAGACCUAGAAAAGUAUGGUUUGGGGGAGGCUAUUUUAUUGUGUGGUUAGCACAAGGCAACAGAGGAUUGAGCAUCA
B13: chr2:206311781:206311882:+|3pUTR|ENSG00000204186|unk|FALSE|unique (ssRNA)
RNA: B6 RNA with C24U, C25A, C31U, C32A, C83U, C84A, C121U, C122A, C133U, C134A
B14: ENSG00000150403:stop:overlap|stop_codon|ENSG00000150403|stop_codon|NA|stop_codon (ssRNA)
RNA: GGGAGUUCUACAGUCCGACGAUCUGUCCAGGUUCCUCAUGGGCAGUGCUCGGGGUGACAAAGAAGGCAACAGAACAGCCCUCUAGCAGAGCGUCAGUGCAGUCGUGUUAUCCCGGCUUUUACAGAAUAUUCUUGUCCUAUUUUCAACAGAGGAUUGAGCAUCA
B15: chr1:37566712:37566813:+|3pUTR|ENSG00000163879|unk|FALSE|unique (ssRNA)
RNA: GGGAGUUCUACAGUCCGACGAUCGCUUUAUUUCCCUAGCACUGGUGAAGGGCUUCAACUGUCAAACCUCAGAACAAAUGCAUUAGGGCCUUAGAAAUGUCAAUGGGGCAGGAAGAAAACACAAUUUCUAACUGCCUGUUUUUGCAACAGAGGAUUGAGCAUCA
B16: chr16:16142165:16142266:+|3pUTR|ENSG00000103222|msi1|total|mutant (ssRNA)
RNA: GGGAGUUCUACAGUCCGACGAUCAUUGAUGUGGGGUAAAUAUUAAGGAGAUGGCCUCAUGGGAAUUUGACCUUGACCCGAAACCGAGACUGAGAGUGAGCAACCAGCUGGAAGGUACUAUGCCAGUCCCCGCAGAAAAAUGUGCAACAGAGGAUUGAGCAUCA
B17: chr20:4701031:4701132:+|3pUTR|ENSG00000171867|msi1|total|mutant (ssRNA)
RNA: GGGAGUUCUACAGUCCGACGAUCCACCGUUUCUGUAAUUGGCUUUUGAAUCAAAGAACCGGGAGACAAUCUAAAAAAUAUCUCCGGUUGGAGAUGACAGAAAUAUGAUUGAUUUGAAGUGGAAAAAGAAAUUCUGUUAAUGUUCAACAGAGGAUUGAGCAUCA
B18: chr19:21059139:21059240:+|3pUTR|ENSG00000118620|unk|total|mutant (ssRNA)
RNA: GGGAGUUCUACAGUCCGACGAUCGUAAAAAUGAAAAUAUUUAAUCCAAAAUUAAGUCUAUGUAAAUAUCAGAGAAUUUACUGCCGAAAUAUAUAAGGCACUGAGACUUCAGAUAUUAUACUAAAUCAGAGUGCUGAGUACCGACAACAGAGGAUUGAGCAUCA
B19: chr17:42200006:42200107:-|3pUTR|ENSG00000173757|unk|total|mutant (ssRNA)
RNA: GGGAGUUCUACAGUCCGACGAUCAAGCUGCCGUUUGCCUUGGCUUGGUUUCAUACACUGAUUUAUUUUUCUAUGCCAGGCAGCCGAGUCUCUCUGCCUCUGAGGAGCAGGCUACCCGCAUCCCACUCAGCCCCUCCCUACCCCCAACAGAGGAUUGAGCAUCA
B20: chr20:3582170:3582271:+|CDS|ENSG00000088812|msi1|FALSE|bound_elsewhere (ssRNA)
RNA: GGGAGUUCUACAGUCCGACGAUCGGCCUUCGGAAGAUCAAUGUGUCCUACUGGUGCUGGGAAGAUAUGUCCCCAUUUACAAAUAGUUUACUACAGUGGAUGCCGUCUGAGCCCAGUGAUGCUGGAUUCUGUGGAAUUUUAUCACAACAGAGGAUUGAGCAUCA
B21: chr3:10101824:10101929:+|3pUTR|ENSG00000144554|unk|total|mutant (ssRNA)
RNA: GGGAGUUCUACAGUCCGACGAUCAAAAUCUCUGAGUCAUGAUUCUGGACUUUGGGAGCCCGUUUUGAAACUCUGAUUUAUUGCCGAACUCCGGCUUGUACCAAUUUUACAAAUAAAUUCUGUUCUAAGUUCUGCCUCAGUUGCCAACAGAGGAUUGAGCAUCA
B22: ENSG00000166086:stop:overlap|stop_codon|ENSG00000166086|stop_codon|NA|stop_codon (ssRNA)
RNA: GGGAGUUCUACAGUCCGACGAUCUCCUGCUGCUGCUUUUCAGGGAGUCAAGUCUAGUCUGCUUUCCAAGGCUGCAUUCUAAGUAGUGAAGCCUCAACUUCAUAUUUACCUAAAGCAGGACACCACACUCUUCCCCUGGCAGCCCAACAGAGGAUUGAGCAUCA

The text below walks through data of article PMC12136788.

Positions count from the first letter of the chain named. Whole data set: some 5,800 sequences, median “enrichment r” near 0.54, cut for the highest 2% near 16. This is one part of a sample in which the highest values are shown more often than they occur.

In this test the target is MSI1 full-length (mouse, UniProt Q61474 1-362). In words: nsRBNS (natural sequence RNA bind-n-seq); RBNS binding buffer (assumed for nsRBNS): 25 mM Tris pH 7.5, 150 mM KCl, 3 mM MgCl2, 0.01% Triton X-100, 500 ug/ml BSA, 20 U/ml SUPERase-In, 4 C; UNK is unkempt and MSI1 is Musashi-1; names of the RNAs are library labels; protein concentration not given here; high values mean tight binding.
Chain of MSI1 full-length (Q61474 whole entry): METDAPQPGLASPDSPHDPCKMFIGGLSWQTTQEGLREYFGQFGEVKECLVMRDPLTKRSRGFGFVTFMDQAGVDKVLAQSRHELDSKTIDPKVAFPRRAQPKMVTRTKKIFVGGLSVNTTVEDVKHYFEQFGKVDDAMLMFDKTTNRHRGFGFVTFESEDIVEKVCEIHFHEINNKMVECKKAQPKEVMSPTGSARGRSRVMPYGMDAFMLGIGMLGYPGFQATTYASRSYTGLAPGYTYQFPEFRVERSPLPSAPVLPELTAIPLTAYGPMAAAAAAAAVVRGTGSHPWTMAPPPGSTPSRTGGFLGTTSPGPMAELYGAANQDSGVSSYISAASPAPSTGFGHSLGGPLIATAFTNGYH
In turn, B1 showed a binding signal of 0.398 enrichment R.

Molecule B2 registered a binding signal of 0.796 enrichment R.

For B3, the binding signal was determined as 0.383 enrichment R.

B4 gave a binding signal of 13.6 enrichment R.

Turning to B5, the binding signal came to 6.15 enrichment R.

Take B6: the binding signal came to 0.669 enrichment R.

On to B7, for which the binding signal is 58.4 enrichment R.

The molecule B8 returned a binding signal of 0.712 enrichment R.

Turning to B9, the binding signal came out at 0.237 enrichment R.

On to B10, for which the binding signal was found to be 17.8 enrichment R.

Molecule B11 showed a binding signal of 17.9 enrichment R.

B12: the binding signal is 3.05 enrichment R.

As to B13, the binding signal came out at 16.7 enrichment R.

On to B14, for which the binding signal was 0.829 enrichment R.

In turn, B15 gave a binding signal of 0.39 enrichment R.

B16 returned a binding signal of 0.411 enrichment R.

B17: the binding signal amounted to 0.277 enrichment R.

In turn, B18 had a binding signal of 4.16 enrichment R.

The molecule B19 returned a binding signal of 0.705 enrichment R.

B20 registered a binding signal of 0.86 enrichment R.

For the molecule B21, the binding signal was 0.338 enrichment R.

Consider B22, for which the binding signal was found to be 0.461 enrichment R.
